# Bioassay records from PubChem.
# Sfp inh = qHTS Assay for Inhibitors of Bacillus subtilis Sfp phosphopantetheinyl transferase (PPTase). Biochemical Sfp PPTase activity, qHTS. Potency, µM, most hits filed as inhibitors. hit rate 3.5% among 310,000. AID 1490, 2009;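 further: the enzyme is Sfp with the accession as filed and its product quenches rhodamine fluorescence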
#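 Fluorescence-quenching assay: 15 nM Sfp-PPTase preincubated 15 min at room temperature with compound, then 5 uM rhodamine-CoA and 12.5 uM BHQ-2-labelled YbbR peptide added. Fluorescence (ex 525/em 598 nm) read at start and after 30 min; difference gives rate.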
# PINK1 modulator = A Quantitative High throughput Screen to Identify Chemical Modulators of PINK1 Expression | PINK1 immunofluorescence, high-content cytometry, 24 h | Potency, µM (top dose mostly 76.6 µM), actives largely listed as activators | hit rate 0.2% among 410,000; active means well fitted activation curve with a large enough effect; inconclusive means small, poorly fitted or top-dose-only effect; cell line not stated here; further: nearly all actives have a fitted effect of over 65% in size
#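 Readout is PINK1 immunofluorescence, quantified alongside mitochondrial, cell and nuclear markers by laser-scanning microplate cytometry. Cells from a stable line were exposed to compound titrations (5 concentrations) for 24 hours, with CCCP controls.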
# ClpP mod = qHTS Assay for Activators of ClpP | AID 651965, 2013 | purified B. subtilis ClpP, FRET peptide cleavage, 20 min | Potency, µM (top dose mostly 57.5 µM) | hit rate 1.9% among 340,000; active means well fitted falling curve with a large enough effect; inconclusive means small, poorly fitted or top-dose-only effect; inactive means no such curve, though single readings can be large or run the other way; further: the source files actives as falling curves though it sought activators and does not explain the sign; nearly all actives have a fitted effect of over 65% in size
#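 Purified B. subtilis ClpP, 10 microg/mL final in Tris/HCl pH8 with KCl, BSA, glycerol and Tween-20, cleaved an Abz/nitrotyrosine-quenched decapeptide. Fluorescence (ex 320, em 430) was read at 0 and 20 min at room temperature. Delta was normalized to 5.8 microM ADEP and DMSO/no-enzyme controls.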
# Epigenetic reg = Quantitative High-Throughput Screen for Regulators of Epigenetic Control | murine LDR cells, GFP reporter derepression, 30 h | Potency, µM (top dose mostly 53.9 µM), hits mostly activators | hit rate 0.2% among 280,000 | AID 1865, 2009; further: nearly all actives have a fitted effect of over 60% in size
#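 Murine LDR cells carrying a silenced, genomically integrated CMV-driven GFP reporter were exposed to compound for 30 hours at 37 C. After PBS washes, GFP-positive cells (20–120 um objects) were counted by laser-scanning microplate cytometry.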
# Gal4-VP16 FLuc = VP16 counterscreen qHTS for inhibitors of ROR gamma transcriptional activity; Drosophila S2 Gal4-VP16 UAS-luciferase, luminescence, 20 h; Potency, µM (highest dose often 53.6 µM), most hits filed as inhibitors; hit rate 3.5% among 310,000;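 further: Gal4-VP16 expression switched on by copper sulfate through the metallothionein promoter; nearly all actives have a fitted effect of over 50% in size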
# RORg inh = qHTS for inhibitors of ROR gamma transcriptional activity; Nuclear receptor ROR-gamma (Mus musculus), P51450; Drosophila S2 Gal4-RORgamma UAS-luciferase reporter, 20 h; Potency, µM (highest dose often 53.6 µM), usual class: inhibitors; hit rate 5.4% among 310,000; AID 2551, 2010; further: nearly all actives have a fitted effect of over 60% in size
# Target sequence (P51450 whole entry, looked up, the tested form may be a part): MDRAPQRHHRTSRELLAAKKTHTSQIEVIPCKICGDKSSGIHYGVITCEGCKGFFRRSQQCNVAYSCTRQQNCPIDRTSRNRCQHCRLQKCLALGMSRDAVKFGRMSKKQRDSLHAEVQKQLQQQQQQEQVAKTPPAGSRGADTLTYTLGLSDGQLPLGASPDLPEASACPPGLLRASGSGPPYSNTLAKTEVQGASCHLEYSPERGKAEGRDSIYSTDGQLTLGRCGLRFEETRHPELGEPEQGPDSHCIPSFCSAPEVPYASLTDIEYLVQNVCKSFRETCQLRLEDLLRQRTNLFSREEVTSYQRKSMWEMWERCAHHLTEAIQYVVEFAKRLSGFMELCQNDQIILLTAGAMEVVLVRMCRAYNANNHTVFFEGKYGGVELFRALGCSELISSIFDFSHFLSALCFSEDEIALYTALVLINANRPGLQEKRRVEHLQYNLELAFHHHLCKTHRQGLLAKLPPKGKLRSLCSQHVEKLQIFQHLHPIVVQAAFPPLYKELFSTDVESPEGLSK
#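 Schneider cells (Drosophila), stable Gal4 DBD–ROR gamma + UAS-luc; 1 hr cmpd preincubation; Cu2+ induction 700 uM final; 20 hr ambient; luminescence.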
# A number is an active result; i = inactive; ? = inconclusive; nt = no result shown. In the library only some 8.1% were active in any assay of this set; here they are far more common. Unless noted, the call rests on the fitted dose curve; in most records, active means well fitted curve in the direction sought with a large enough effect; inconclusive means small, poorly fitted or top-dose-only effect, or another doubt; inactive means no such curve, though single readings can be large; an effect the other way counts as inactive or inconclusive.
SMILES,Sfp inh,PINK1 modulator,ClpP mod,Epigenetic reg,Gal4-VP16 FLuc,RORg inh
O=C(Nc1ccc2ccccc2c1)c1nn(C23CC4CC(CC(C4)C2)C3)cc1Br,i,i,20µM,i,i,i
O=[N+]([O-])c1cccc(O)c1,nt,i,i,nt,i,i
Cc1ccccc1N1C(=O)NC(=O)/C(=C\c2ccc3c(c2)CCCN3Cc2ccccc2)C1=O,79µM,i,i,i,?,i
CCCN1CCO[C@@H]2c3cc(O)ccc3OC[C@@H]21,56.2µM,nt,nt,i,i,i
C=CCc1c(C)nc(C)nc1N/N=C/c1ccc(N(C)C)cc1,i,i,20µM,i,?,4.5µM
CCOc1cc(OP(=S)(OC)OC)nc(CC)n1,?,nt,nt,nt,i,i
S=C(Nc1ccccc1)N1CCN(c2ccccn2)CC1,i,i,i,i,i,?
CC[C@@]1(O)C(=O)OCc2c1cc1n(c2=O)Cc2cc3ccccc3nc2-1,i,i,i,i,?,0.056µM
O[C@H]1CCCC[C@H]1N1CCC(c2ccccc2)CC1,i,nt,nt,i,i,i
COc1ccc(-c2coc3c(C(=O)Nc4cc(OC)c(OC)c(OC)c4)cccc23)c(C)c1,nt,i,?,nt,nt,nt
COC(=O)c1c(C)n(Cc2ccccc2)c2ccc(O)cc12,50µM,i,nt,i,i,i
CCCCn1c(NS(=O)(=O)c2ccc(C)cc2)c(C(=O)OCC)c2nc3ccccc3nc21,i,i,i,i,i,i
CCN1C(=O)c2ccccc2Sc2ccc(C(=O)N3CCC4(CC3)OCCO4)cc21,i,i,i,i,i,i
O=C1/C(=C\c2ccccc2)C[C@@]2(O)[C@H]3Cc4ccc(O)c5c4[C@@]2(CCN3CC2CC2)[C@@H]1O5,?,nt,nt,i,12.6µM,11.2µM
C#Cc1cccc2c1c(C(=O)c1ccc(Cn3c(C)nc4cnccc43)c(F)c1)cn2C(=O)N(C)C,i,nt,nt,nt,i,i
C[CH2][Hg][S]c1ccccc1C(=O)O,16µM,i,i,i,0.63µM,1.1µM
CCOc1ccc2c3c1O[C@H]1[C@@H](O)C=C[C@H]4[C@@H](C2)N(C)CC[C@@]341,i,nt,nt,nt,i,i
NC(Cc1ccc(Oc2cc(I)c(O)c(I)c2)c(I)c1)C(=O)O (stereo unspecified),i,nt,nt,nt,i,i
CCOc1ccc(-n2c(O)c(N=Nc3c(C)n(C)n(-c4ccccc4)c3=O)c(=O)[nH]c2=O)cc1,44.7µM,i,nt,i,i,i
CCOC(=O)C(C)Oc1cc(C)cc2oc(=O)c3c(c12)CCCC3 (stereo unspecified),?,i,15.8µM,i,i,i
Cc1cc(/C=C2/C(=O)NC(=O)N(Cc3ccco3)C2=O)c(C)n1-c1ccccc1,i,i,i,i,i,?
CO[C@@H](C)[C@](O)(C(=O)OCC1=CCN2CC[C@@H](O)[C@H]12)C(C)C,i,nt,nt,i,i,i
Cc1cc(C(=O)Nc2ccc(CC(=O)O)cc2)c(C)o1,i,i,nt,nt,?,11µM
O=C(O)CNC(=O)C(CS)Cc1ccccc1 (stereo unspecified),0.79µM,i,i,i,nt,nt
O=C1NC(=O)C(=Cc2cc([N+](=O)[O-])ccc2N2CCCCC2)C(=O)N1,i,i,nt,i,i,i
O=C1/C(=C\c2ccccc2)C[C@@]2(O)[C@H]3Cc4ccc(O)c5c4[C@@]2(CCN3CC2CC2)[C@H]1O5,?,nt,nt,i,nt,nt
